From PubChem
DT40 TDP1 no CPT: qHTS for Inhibitors of human tyrosyl-DNA phosphodiesterase 1 (TDP1): qHTS in cells in absence of CPT; DT40 Tdp1-/- hTDP1 cells, no CPT, ATP luminescence, 48 h; Potency, µM (series often up to 46.2 µM), for inactives: at the top dose activity change, negative = growth inhibition, most hits filed as inhibitors; 420,000 compounds, 15% hits; AID 686978, 2013; further: potency means the concentration at half of the fitted maximal effect; nearly all actives have a fitted effect of over 55% in size
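Chicken DT40 Tdp1-/- cells complemented with human TDP1, screened without camptothecin (DMSO vehicle only), 400 cells/well. Compounds pin-transferred, cells incubated at 37 °C for at least 48 hr. Growth read as ATP-dependent luminescence (CellTiter-Glo, 30 min at RT).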
Giardia kill: kills Giardia lamblia. activity change, % at 7.66 µM, hits read low. Giardia lamblia trophozoite viability. 340,000 compounds, 0.15% hits; in the data active means activity change below about -80%; inconclusive means between about -30% and that limit;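 further: parasites exposed to compound for two days anaerobically before the ATP read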
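Viability, read as ATP luminescence: trophozoites at 100 cells/well, compound added, 48 hrs anaerobic at 37 deg C, then 15-30 min room-temperature development before reading.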
DT40 TDP1 CPT: growth inhibition of DT40 Tdp1-/-;hTDP1 cells with camptothecin (screen for TDP1 inhibitors); AID 686979; 420,000 compounds, 12% hits; Potency, µM (titrated, usually from 46.2 µM), without a hit: at the highest dose activity change, negative = growth inhibition, most hits filed as inhibitors; chicken DT40 Tdp1-/-;hTDP1 cells + 20 nM CPT, ATP luminescence, 48 h; further: potency means the concentration at half of the fitted maximal effect; nearly all actives have a fitted effect of over 55% in size
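Chicken DT40 Tdp1-/- cells stably complemented with human TDP1 were seeded at 400 cells/well in medium containing 20 nM camptothecin, exposed to pin-transferred compounds, and grown at 37 °C for at least 48 hr. Viability was read as ATP luminescence.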
ELG1 repair inh: blocks ELG1-dependent DNA repair in HEK293T cells. HEK293T ELG1-luciferase reporter, luminescence, 16 h; DNA damage induced by 5-fluorouridine. Potency, µM (highest dose often 46.1 µM), for the others: at the top dose activity change, negative = inhibition, most hits filed as inhibitors. 330,000 compounds, 2.3% hits. AID 504467; further: potency means the concentration at half of the fitted maximal effect; nearly all actives have a fitted effect of over 55% in size
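Quantitative HTS, concentration-response format. 2,000 cells/well co-treated with 5-fluorouridine and compound, 16 hr in 5% CO2 at 37 °C; ONE-Glo luminescence read after 30 min.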
TDP1 block: TDP1 (human) enzyme inhibition. recombinant TDP1, AlphaScreen DNA substrate cleavage. Potency, µM (highest dose often 130 µM), inactives show at the top dose activity change, negative = inhibition, hits mostly inhibitors. 350,000 compounds, 0.28% hits. AID 485290. Q9NUW8; further: potency means the concentration at half of the fitted maximal effect; nearly all actives have a fitted effect of over 40% in size
Target sequence (Q9NUW8 whole entry, looked up): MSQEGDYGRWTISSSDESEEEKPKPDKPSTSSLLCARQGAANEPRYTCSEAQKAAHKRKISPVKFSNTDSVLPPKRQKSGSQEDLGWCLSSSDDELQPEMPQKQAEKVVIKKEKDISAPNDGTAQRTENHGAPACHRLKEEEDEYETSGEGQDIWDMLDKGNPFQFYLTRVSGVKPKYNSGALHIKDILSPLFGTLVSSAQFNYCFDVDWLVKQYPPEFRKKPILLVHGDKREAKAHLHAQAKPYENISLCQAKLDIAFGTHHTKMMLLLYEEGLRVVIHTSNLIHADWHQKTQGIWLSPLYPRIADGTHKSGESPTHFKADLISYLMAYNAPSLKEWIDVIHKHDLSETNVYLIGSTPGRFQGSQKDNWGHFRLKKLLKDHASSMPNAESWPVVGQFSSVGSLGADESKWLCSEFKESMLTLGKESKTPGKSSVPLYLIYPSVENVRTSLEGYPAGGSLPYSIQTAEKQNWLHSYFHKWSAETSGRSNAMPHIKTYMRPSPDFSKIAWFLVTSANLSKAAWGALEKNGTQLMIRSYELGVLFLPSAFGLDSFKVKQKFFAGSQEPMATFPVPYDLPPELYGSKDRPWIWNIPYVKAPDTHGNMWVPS
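Recombinant human Tdp1 (E. coli-expressed, 1 nM final) preincubated with compounds 15 min at room temperature, then 5'-biotin/3'-phosphotyrosine-FITC DNA substrate (15 nM final) added for 5 min. AlphaScreen beads (10 ug/ml final) added 10 min; cleavage lowers signal.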
IL1B secr inh: inhibitors of inflammasome signaling (IL-1 beta secretion); THP-1 LPS/ATP IL-1B secretion, AlphaLISA, 16 h; stronger effect = lower value; activity change, % at 57.5 µM; 360,000 compounds, 4.7% hits; AID 743279; in the data active means activity change below about -50%; inconclusive means mostly about -30% to -49%
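THP-1 cells pretreated 1 hr with compounds (up to 57.5 uM final), then stimulated with LPS (250 ng/mL final) plus ATP (1.25 mM final); secreted IL-1B measured by AlphaLISA after 16 hr, decreased signal indicating inhibition.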
* marks the source's active call; other numbers are inactive results; ? = inconclusive; · = no result shown; [ ] = dose if it differs, or a comment. Compounds with a hit are over-represented: about 19% of the library has one in this group of screens. Unless noted, the call rests on the fitted dose curve; in most records, active means well fitted curve in the direction sought with a large enough effect; inconclusive means small, poorly fitted or top-dose-only effect, or another doubt; inactive means no such curve, though single readings can be large; an effect the other way counts as inactive or inconclusive. On the % scale 0 is the no-effect control and ±100 the full control effect.

SMILES	DT40 TDP1 no CPT	Giardia kill	DT40 TDP1 CPT	ELG1 repair inh	TDP1 block	IL1B secr inh
Cc1cnc(C(=O)OCc2ccc(Br)cc2)cn1	-18%	-12	-4%	?	1%	-3
O=C(OOC(=O)c1ccccc1)c1ccccc1	-9%	·	1%	·	11%	·
Cc1ccc(NC(=S)NNC(=S)Nc2ccc(C)cc2C)cc1	5.2µM*	2	3.7µM*	-19%	-6%	-25
CN(CCc1ccccc1)C(=O)c1ccc(NC(=O)Cc2ccc(NC(=O)C3CCN(C(=O)C4CCCCC4)CC3)cc2)cc1	16µM*	7	?	·	·	2
CC(=O)CCS(=O)(=O)c1ccc(Oc2ccc(S(=O)(=O)CCC(C)=O)cc2)cc1	8.2µM*	4	3.7µM*	-12%	-2%[56.1 µM]	-75*
c1ccc(-c2noc(-c3cccc4ccccc34)n2)nc1	-23%	14	3%	?	7%	0
CSC(=NS(=O)(=O)c1ccccc1)NNC(=O)c1c(-c2c(Cl)cccc2Cl)noc1C	5%	·	3%	·	·	22
CCOc1ccc(CN2CCCC(CO)(Cc3ccc(F)cc3)C2)cc1 (stereo not given)	?	7	-26%	-5%	3%	?
O=C1c2ccccc2[C@@H]2C[C@@H](O)[C@H](Nc3ccccc3-c3ccccc3)CCN12	18µM*	2	?	?	0%[56.1 µM]	-1
CCc1ccc(NC(=O)CC2C(=O)N(c3cccc(C)c3)C(=O)N2Cc2cccs2)cc1 (stereo not given)	21µM*	·	21µM*	·	0%	·
COc1ccc(NC(=O)CSc2nnc3c4c(nc(-c5ccccc5)n23)CC(C)(C)OC4)cc1	?	18	?	18µM*	4%	0
Cc1nc(Nc2ccc(O)cc2)c2c3c(sc2n1)CCCC3	?	-2	?	?	4%	14
CC1CCN(CCCCOc2ccc(Br)cc2)CC1	?	-29	?	-1%	·	-10
CCN(CC)CCn1c(=N)n(CCO)c2ccccc21	-13%	8	-17%	2%	5%	-1
O=[N+]([O-])c1ccccc1S(=O)(=O)N1CCN(c2ccc(F)cc2)CC1	-25%	8	10%	-9%	7%	-13
CCCC1(CCC)NC(=O)N(CC(=O)c2cc(C)n(-c3ccc4c(c3)OCO4)c2C)C1=O	21µM*	18	?	-17%	11%	-12
CCc1ccc(C2=NN(CCC(=O)NCCc3ccccc3)C(=O)CC2)cc1	?	·	?	·	4%	·
O=C(CNC(=O)c1cccc(Cl)c1)NCC(c1cccs1)N1CCOCC1 (stereo not given)	17%	-6	-8%	5%	0%	-3
CCOc1ccc(CN(C(=O)c2cccs2)C2CCS(=O)(=O)C2)cc1 (stereo not given)	0%	8	-15%	7%	3%[56.1 µM]	23
COc1cc(=O)n2c(c1C(=O)N(C)Cc1cscn1)CCN(C(=O)c1ccc(C)c(C)c1)CC2	-3%	·	7%	·	·	·
O=C(Nc1cccc(C(F)(F)F)c1)Nc1cccs1	21µM*	·	?	·	-2%	·
CCCN1C(=O)SC(CC(=O)Nc2ccc(C)cc2)C1=O (stereo not given)	?	1	18µM*	13%	-7%	-1
CCOCCCNC(=O)C(=O)Nc1c2c(nn1-c1ccccc1)CSC2	-19%	·	-21%	·	8%	·
Cc1nc(-c2ccc(C)c(N3CCN(C(=O)Nc4ccc(Br)cc4)CC3)c2)no1	21µM*	·	?	·	3%	·
Oc1ccc2ccccc2c1CN1CCOCC1	-22%	-21	-13%	7%	5%	-15
SMILES	DT40 TDP1 no CPT	Giardia kill	DT40 TDP1 CPT	ELG1 repair inh	TDP1 block	IL1B secr inh
CO[C@H]1COC(=O)C/C=C\[C@H](C)COC(=O)[C@@H](C)NC(=O)C/C=C\[C@@H]1C	·	·	·	·	6%[21 µM]	·
CN(CCCn1ccc(N)nc1=O)Cc1ccco1	-20%	·	-1%	·	·	9
CCOC(=O)C1(Cc2ccccc2)CCN(CC2CC=CCC2)CC1 (stereo not given)	?	6	-14%	-3%	6%	28
Cc1cc(C)n(CC(=O)N2CCC(n3c(C(C)C)nc4cccnc43)CC2)n1	-10%	·	14%[9.04 µM]	·	·	·
COC(=O)C1=C(CN2CCc3ccccc32)NC(=O)NC1c1cc(C)ccc1C (stereo not given)	?	7	?	13µM*	11%	-20
O=C(CSc1nc2c(c(=O)[nH]1)CN(Cc1ccc(F)cc1)CC2)Nc1cccc(C(F)(F)F)c1	?	·	?	·	-6%	·
COC(=O)[C@H](COC(C)(C)C)NC(=O)O[C@H]1C(=O)c2cc(OC)ccc2O[C@@H]1c1ccc(OC)c(Br)c1	·	·	·	·	7%	·
COc1ccc(C2c3c(n(C)c4ccccc34)C(=O)N2CC(=O)Nc2ccccc2Cl)cc1 (stereo not given)	26µM*	·	?	·	8%	·
CCC(CNC(=O)c1c(C)nn(-c2ccccc2)c1Cl)c1ccccc1 (stereo not given)	21µM*	-5	23µM*	19%	6%	-82*
COc1ccc(C(CC(=O)Nc2ccc(F)c(Cl)c2)N2Cc3ccccc3C2=O)cc1OC (stereo not given)	15µM*	·	?	·	3%	·
CC(C)[C@H](Nc1ccc(C(F)(F)F)cc1[N+](=O)[O-])C(=O)O	0%	4	2%	5%	1%	28
O=C(Nc1ccccc1)C1C2CCC3C(CCC21)C3(Cl)Cl (stereo not given)	-8%	-21	-24%	-13%	-7%	-23
C=CCNC(=S)N/N=C/c1ccc(-c2ccc(Cl)cc2Cl)o1	5.8µM*	10	5.2µM*	·	·	3
